Data on nine compounds can be found in PubChem BioAssay (NCI).

The panel holds about 79,000 compounds, 15% with a hit somewhere; the sample as a whole holds those more often. Values without a mark were called inactive. The source made the active and inactive calls. Cut-off read from the data, not from the text of the source: active = growth inhibition above about 70%; inactive = the rest.

Test [1] can be described thus: NCI Yeast Anticancer Drug Screen. Data for the rad50 strain (AID 155).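 Note: 0% = growth of vehicle-only cultures of the same strain.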 The note with it: S. cerevisiae rad50 strain growth inhibition, hits give high values. In short, it runs like this:
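Yeast carrying a defined DNA repair defect were exposed to test compounds, and growth was compared with vehicle-treated controls to give percent inhibition.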

A short description of test [2]: NCI Yeast Anticancer Drug Screen. Data for the mec2-1 strain (AID 157). The note with it: S. cerevisiae mec2-1 strain, hits give high values. In short, it runs like this: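 Using mec2-1 yeast: add compound, measure growth, express inhibition versus vehicle-treated cultures.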
A short description of test [3]: NCI Yeast Anticancer Drug Screen. Data for the sgs1 mgt1 strain (AID 161).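 Note: 0% = growth of cultures given vehicle only.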 Conditions: S. cerevisiae sgs1 mgt1 strain, hits give high values. Summed up: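 Growth of a repair-deficient yeast mutant was monitored after compound treatment and expressed as inhibition relative to vehicle-treated cultures.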
Test [4] can be described thus: NCI Yeast Anticancer Drug Screen. Data for the cln2 rad14 strain (AID 165).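 Note: 0% = growth equal to vehicle treated cultures.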 The note with it: S. cerevisiae cln2 rad14 strain, hits give high values. Summed up: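 Yeast strain cln2 rad14, bearing defects in cell cycle control and DNA repair, serves as the test system; values reflect growth inhibition compared with vehicle.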
Test [5] in a line: NCI Yeast Anticancer Drug Screen. Data for the bub3 strain (AID 167). The note with it: S. cerevisiae bub3 mutant strain, hits give high values. Summed up:
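Compounds were applied to a genetically altered yeast strain carrying a cell-cycle control defect. Growth inhibition was scored against vehicle-treated controls.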

A short description of test [6]: NCI Yeast Anticancer Drug Screen. Data for the mlh1 rad18 strain (AID 175). Conditions: S. cerevisiae mlh1 rad18 strain growth inhibition, hits give high values. In short, it runs like this: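 Steps: expose repair-defective yeast to compound; measure growth; express inhibition against vehicle-treated controls.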
The mark [7] stands for this setting: at 5.0 µM (retest, dose inferred, filed as 0.5).
The mark [8] stands for this setting: at 50.0 µM (retest, dose inferred, filed as 5.0).

As for `O=C(c1ccccc1)c1ccc(O)cc1O`, the growth inhibition in test [1] (setting [7]) is -5%; in test [1] (setting [8]), 49%; in test [1] (at 50.0 µM) it was 85% (active); in test [2] (setting [7]) it was -10%; in test [2] (setting [8]), 24%; in test [2] (at 50.0 µM) it was 84.5% (active). Also, the growth inhibition in test [3] (setting [7]) was -5%; in test [3] (setting [8]), 15%; in test [3] (at 50.0 µM), 88.5% (active); in test [4] (setting [7]), -4%; in test [4] (setting [8]), 2%; in test [4] (at 50.0 µM), 26.4%. Also, the growth inhibition in test [5] (setting [7]) is -26%; in test [5] (setting [8]) it was -17%; in test [5] (at 50.0 µM), 58.9%; in test [6] (setting [7]), -9%; in test [6] (setting [8]) it was 12%; in test [6] (at 50.0 µM), 72.1% (active).

In the case of `COC(=O)C1=C(CS(=O)c2ccccc2[N+](=O)[O-])ON(C)C1c1ccccc1` (configuration not stated), the growth inhibition is 3% in test [1] (setting [7]); 49% in test [1] (setting [8]); 6.55% in test [1] (at 50.0 µM); -9% in test [2] (setting [7]); 66% in test [2] (setting [8]); 53.1% in test [2] (at 50.0 µM). Also, the growth inhibition in test [3] (setting [7]) was 13%; in test [3] (setting [8]), 74% (active); in test [3] (at 50.0 µM), 56.8%; in test [4] (setting [7]), -4%; in test [4] (setting [8]), 11%; in test [4] (at 50.0 µM), 22.2%. For the same compound, the growth inhibition was -3% in test [5] (setting [7]); 45% in test [5] (setting [8]); 59.4% in test [5] (at 50.0 µM); 5% in test [6] (setting [7]); 13% in test [6] (setting [8]); 68.5% in test [6] (at 50.0 µM).

Turning to `O=C1c2ccccc2C(=O)C2OC12` (configuration not stated), the growth inhibition is 48% in test [1] (setting [7]); 98% (active) in test [1] (setting [8]); 93.2% (active) in test [1] (at 50.0 µM); 48% in test [2] (setting [7]); 98% (active) in test [2] (setting [8]); 95.1% (active) in test [2] (at 50.0 µM). Also, the growth inhibition in test [3] (setting [7]) was 50%; in test [3] (setting [8]), 99% (active); in test [3] (at 50.0 µM) it was 94.7% (active); in test [4] (setting [7]), 72% (active); in test [4] (setting [8]), 99% (active); in test [4] (at 50.0 µM), 93.3% (active). Besides, the growth inhibition in test [5] (setting [7]) was 73% (active); in test [5] (setting [8]), 100% (active); in test [5] (at 50.0 µM), 93.5% (active); in test [6] (setting [7]), 51%; in test [6] (setting [8]), 99% (active); in test [6] (at 50.0 µM), 89.9% (active).

`[Cl-].[La+3].[O-]/N=C(\c1ccccc1)c1ccccn1.[O-]/N=C(\c1ccccc1)c1ccccn1.[O-]/N=C(\c1ccccc1)c1ccccn1`: the growth inhibition is 42% in test [1] (setting [7]); 63% in test [1] (setting [8]); 63.3% in test [1] (at 50.0 µM); 25% in test [2] (setting [7]); 60% in test [2] (setting [8]); 40.2% in test [2] (at 50.0 µM). The growth inhibition in test [3] (setting [7]) was 31%; in test [3] (setting [8]), 68%; in test [3] (at 50.0 µM), 43.2%; in test [4] (setting [7]), 21%; in test [4] (setting [8]) it was 34%; in test [4] (at 50.0 µM), 43.5%. In addition, the growth inhibition was 42% in test [5] (setting [7]); 90% (active) in test [5] (setting [8]); 67.3% in test [5] (at 50.0 µM); 43% in test [6] (setting [7]); 68% in test [6] (setting [8]); 59.2% in test [6] (at 50.0 µM).

For `O=C1COC(=O)/C1=C\C=C\c1ccccc1`, the growth inhibition is 5% in test [1] (setting [7]); 55% in test [1] (setting [8]); 95.6% (active) in test [1] (at 50.0 µM); 8% in test [2] (setting [7]); 84% (active) in test [2] (setting [8]); 91% (active) in test [2] (at 50.0 µM). For the same compound, the growth inhibition in test [3] (setting [7]) was 13%; in test [3] (setting [8]), 78% (active); in test [3] (at 50.0 µM), 99% (active); in test [4] (setting [7]) it was 1%; in test [4] (setting [8]) it was 94% (active); in test [4] (at 50.0 µM), 95.4% (active). In addition, the growth inhibition was -5% in test [5] (setting [7]); 43% in test [5] (setting [8]); 97.2% (active) in test [5] (at 50.0 µM); 2% in test [6] (setting [7]); 68% in test [6] (setting [8]); 99% (active) in test [6] (at 50.0 µM).

Regarding `Cc1ccnc(NS(=O)(=O)c2ccc(N=Cc3c4ccccc4nc4cc(Cl)ccc34)cc2)n1`, the growth inhibition in test [1] (setting [7]) was 58%; in test [1] (setting [8]), 15%; in test [1] (at 50.0 µM), 99.4% (active); in test [2] (setting [7]) it was 32%; in test [2] (setting [8]) it was 38%; in test [2] (at 50.0 µM), 99.2% (active). The growth inhibition in test [3] (setting [7]) is 41%; in test [3] (setting [8]), 23%; in test [3] (at 50.0 µM), 99.4% (active); in test [4] (setting [7]), 16%; in test [4] (setting [8]), 1%; in test [4] (at 50.0 µM), 99% (active). For the same compound, the growth inhibition is 40% in test [5] (setting [7]); -2% in test [5] (setting [8]); 58.1% in test [5] (at 50.0 µM); 24% in test [6] (setting [7]); 11% in test [6] (setting [8]); 99.3% (active) in test [6] (at 50.0 µM).

For the compound `CCOC(=O)C(Cc1ccc(O)c(C=O)c1)NC(C)=O` (configuration not stated), the growth inhibition in test [1] (setting [7]) was -13%; in test [1] (setting [8]), 7%; in test [1] (at 50.0 µM), -19.7%; in test [2] (setting [7]) it was -9%; in test [2] (setting [8]) it was 20%; in test [2] (at 50.0 µM), -7.45%. The growth inhibition in test [3] (setting [7]) is -22%; in test [3] (setting [8]), 2%; in test [3] (at 50.0 µM) it was 0.3%; in test [4] (setting [7]) it was 3%; in test [4] (setting [8]) it was 39%; in test [4] (at 50.0 µM), -8.75%. Moreover, the growth inhibition is -1% in test [5] (setting [7]); 3% in test [5] (setting [8]); 0.05% in test [5] (at 50.0 µM); -7% in test [6] (setting [7]); -10% in test [6] (setting [8]); -1.55% in test [6] (at 50.0 µM).

For `Nc1nc(-c2ccc(Cl)cc2)cs1`, the growth inhibition in test [1] (setting [7]) is -20%; in test [1] (setting [8]), 94% (active); in test [1] (at 50.0 µM) it was 98% (active); in test [2] (setting [7]) it was 4%; in test [2] (setting [8]), 91% (active); in test [2] (at 50.0 µM), 97.4% (active). The growth inhibition in test [3] (setting [7]) was 8%; in test [3] (setting [8]), 91% (active); in test [3] (at 50.0 µM) it was 98.2% (active); in test [4] (setting [7]), -44%; in test [4] (setting [8]), 92% (active); in test [4] (at 50.0 µM) it was 97% (active). The growth inhibition in test [5] (setting [7]) was -29%; in test [5] (setting [8]) it was 90% (active); in test [5] (at 50.0 µM), 97.8% (active); in test [6] (setting [7]), -30%; in test [6] (setting [8]) it was 97% (active); in test [6] (at 50.0 µM), 97.7% (active).

Turning to `Nc1nc(N)c(-c2cccc(C(F)(F)F)c2)c(Cc2cccc(C(F)(F)F)c2)n1`, the growth inhibition in test [1] (setting [7]) is -2%; in test [1] (setting [8]) it was 98% (active); in test [1] (at 50.0 µM), 99.6% (active); in test [2] (setting [7]), 14%; in test [2] (setting [8]), 98% (active); in test [2] (at 50.0 µM), 99.3% (active). In addition, the growth inhibition in test [3] (setting [7]) is -1%; in test [3] (setting [8]) it was 98% (active); in test [3] (at 50.0 µM) it was 99.3% (active); in test [4] (setting [7]), 24%; in test [4] (setting [8]), 91% (active); in test [4] (at 50.0 µM), 98.9% (active). The growth inhibition in test [5] (setting [7]) is -4%; in test [5] (setting [8]), 95% (active); in test [5] (at 50.0 µM), 99.2% (active); in test [6] (setting [7]) it was 0%; in test [6] (setting [8]), 99% (active); in test [6] (at 50.0 µM) it was 99.6% (active).
